Experimental findings from the supplement of paper PMC10077471 are described below.

Molecules are shown by their SMILES. The full ranking holds about 1,900 compounds; the median of “excess over highest single agent (ExcessHSA) synergy score, 6x6 matrix” is about -83, and the lowest 2% start at about -370. Only a selection was taken, and the lowest values are over-represented in it overall.

In the experiment the test system is NCI-H446. As to the kind of experiment: excess over highest single agent (ExcessHSA) synergy score, 6x6 matrix; higher = less synergy (more negative = stronger synergy). The conditions noted are these: 72 h; CellTiter-Glo viability. (Cellular ATP, detected with luciferase, serves as a proxy for viable cell number.)
Take `CN(C)c1ccc(-c2nc3ncc(Cl)c(N4CCN(CC(=O)Nc5nccs5)CC4)c3[nH]2)cc1` + Cc1sc2c(c1C)C(c1ccc(Cl)cc1)=N[C@@H](CC(=O)OC(C)(C)C)c1nnc(C)n1-2 [NCGC00250412-19]: the “excess over highest single agent” value was -382.

In the case of `Cc1cc(CN2CCN(c3c(Br)cnc4nc(-c5ccc(N6CCN(C)CC6)cc5)[nH]c34)CC2)no1` + Cc1sc2c(c1C)C(c1ccc(Cl)cc1)=N[C@@H](CC(=O)OC(C)(C)C)c1nnc(C)n1-2 [NCGC00250412-19], the “excess over highest single agent” value was -107.

`CCOC(CN1C(=O)[C@](CC(=O)Nc2ccc(C)cc2)(NC(=O)Nc2ccc(C)cc2)c2ccccc21)OCC` + Cc1sc2c(c1C)C(c1ccc(Cl)cc1)=N[C@@H](CC(=O)OC(C)(C)C)c1nnc(C)n1-2 [NCGC00250412-19]: the “excess over highest single agent” value was -94.2.

Take `COc1cc2c(cc1OC)CN(CCc1ccc(NC(=O)c3cc(OC)c(OC)cc3NC(=O)c3cnc4ccccc4c3)cc1)CC2` + Cc1sc2c(c1C)C(c1ccc(Cl)cc1)=N[C@@H](CC(=O)OC(C)(C)C)c1nnc(C)n1-2 [NCGC00250412-19]: the “excess over highest single agent” value came out at 50.9.

Regarding `Cc1cccc(-c2[nH]c(C(C)(C)C)nc2-c2ccc3c(c2)OCO3)n1` + Cc1sc2c(c1C)C(c1ccc(Cl)cc1)=N[C@@H](CC(=O)OC(C)(C)C)c1nnc(C)n1-2 [NCGC00250412-19], the “excess over highest single agent” value is -84.7.

`CC(C)(O)CC(=O)NCCn1ccc2ncnc(Nc3ccc(Oc4cccc(C(F)(F)F)c4)c(Cl)c3)c21` + Cc1sc2c(c1C)C(c1ccc(Cl)cc1)=N[C@@H](CC(=O)OC(C)(C)C)c1nnc(C)n1-2 [NCGC00250412-19]: the “excess over highest single agent” value turned out to be 16.5.

Regarding `CC(C)[C@H](C(=O)Nc1ccc(C(=O)NO)cc1)c1ccccc1` + Cc1sc2c(c1C)C(c1ccc(Cl)cc1)=N[C@@H](CC(=O)OC(C)(C)C)c1nnc(C)n1-2 [NCGC00250412-19], the “excess over highest single agent” value was -112.

As to `C=C1/C(=C\C=C2/CCC[C@]3(C)[C@@H]([C@H](C)/C=C/C=C/C(O)(CC)CC)CC[C@@H]23)C[C@@H](O)C[C@@H]1O` + Cc1sc2c(c1C)C(c1ccc(Cl)cc1)=N[C@@H](CC(=O)OC(C)(C)C)c1nnc(C)n1-2 [NCGC00250412-19], the “excess over highest single agent” value came to 84.4.

In the case of `COc1ccc2cc1Oc1ccc(cc1)C[C@H]1c3cc(c(OC)cc3CCN1C)Oc1c(OC)c(OC)cc3c1[C@H](C2)N(C)CC3` + Cc1sc2c(c1C)C(c1ccc(Cl)cc1)=N[C@@H](CC(=O)OC(C)(C)C)c1nnc(C)n1-2 [NCGC00250412-19], the “excess over highest single agent” value is -432.

On to `COc1cc2c(cc1OC)[C@@H]1Cc3ccc(OC)c(OC)c3CN1CC2` + Cc1sc2c(c1C)C(c1ccc(Cl)cc1)=N[C@@H](CC(=O)OC(C)(C)C)c1nnc(C)n1-2 [NCGC00250412-19], for which the “excess over highest single agent” value was -95.9.

Consider `COc1ccc2c(c1OC)CN1CCc3cc4c(cc3C1C2)OCO4` (configuration not stated) + Cc1sc2c(c1C)C(c1ccc(Cl)cc1)=N[C@@H](CC(=O)OC(C)(C)C)c1nnc(C)n1-2 [NCGC00250412-19], for which the “excess over highest single agent” value is -109.

With `Cc1ccc2c(c1)c1c(n2CCc2ccc(C)nc2)CCN(C)C1` + Cc1sc2c(c1C)C(c1ccc(Cl)cc1)=N[C@@H](CC(=O)OC(C)(C)C)c1nnc(C)n1-2 [NCGC00250412-19], the “excess over highest single agent” value was -121.

With `CC[C@@]1(O)C(=O)OCc2c1cc1n(c2=O)Cc2cc3c(CN(C)C)c(O)ccc3nc2-1` + Cc1sc2c(c1C)C(c1ccc(Cl)cc1)=N[C@@H](CC(=O)OC(C)(C)C)c1nnc(C)n1-2 [NCGC00250412-19], the “excess over highest single agent” value is -475.

`CCc1c2c(nc3ccc(OC(=O)N4CCC(N5CCCCC5)CC4)cc13)-c1cc3c(c(=O)n1C2)COC(=O)[C@]3(O)CC` + Cc1sc2c(c1C)C(c1ccc(Cl)cc1)=N[C@@H](CC(=O)OC(C)(C)C)c1nnc(C)n1-2 [NCGC00250412-19]: the “excess over highest single agent” value was -249.

For the molecule `CCc1c2c(nc3ccc(O)cc13)-c1cc3c(c(=O)n1C2)COC(=O)[C@]3(O)CC` + Cc1sc2c(c1C)C(c1ccc(Cl)cc1)=N[C@@H](CC(=O)OC(C)(C)C)c1nnc(C)n1-2 [NCGC00250412-19], the “excess over highest single agent” value was -327.

Take `CC[C@@]1(O)C(=O)OCc2c1cc1n(c2=O)Cc2cc3ccccc3nc2-1` + Cc1sc2c(c1C)C(c1ccc(Cl)cc1)=N[C@@H](CC(=O)OC(C)(C)C)c1nnc(C)n1-2 [NCGC00250412-19]: the “excess over highest single agent” value is -249.

With `CC[C@@]1(O)C(=O)OCc2c1cc1n(c2=O)Cc2cc3cc(O)ccc3nc2-1` + Cc1sc2c(c1C)C(c1ccc(Cl)cc1)=N[C@@H](CC(=O)OC(C)(C)C)c1nnc(C)n1-2 [NCGC00250412-19], the “excess over highest single agent” value was -416.

`CC[C@H](CC#N)OC(=O)N[C@@H](C)c1cccc(NC(=O)Nc2ccc(-c3cnco3)c(OC)c2)c1` + Cc1sc2c(c1C)C(c1ccc(Cl)cc1)=N[C@@H](CC(=O)OC(C)(C)C)c1nnc(C)n1-2 [NCGC00250412-19]: the “excess over highest single agent” value was -174.

`Cc1cccc(Nc2nc(N[C@@H]3CCCC[C@@H]3N)ncc2C(N)=O)c1` + Cc1sc2c(c1C)C(c1ccc(Cl)cc1)=N[C@@H](CC(=O)OC(C)(C)C)c1nnc(C)n1-2 [NCGC00250412-19]: the “excess over highest single agent” value was -24.

Consider `Cn1cnc(-c2cc3nccc(Oc4ccc(NC(=S)NC(=O)Cc5ccccc5)cc4F)c3s2)c1` + Cc1sc2c(c1C)C(c1ccc(Cl)cc1)=N[C@@H](CC(=O)OC(C)(C)C)c1nnc(C)n1-2 [NCGC00250412-19], for which the “excess over highest single agent” value was -36.3.

Take `C#Cc1cccc(Nc2ncnc3cc(OCCOC)c(OCCO)cc23)c1` + Cc1sc2c(c1C)C(c1ccc(Cl)cc1)=N[C@@H](CC(=O)OC(C)(C)C)c1nnc(C)n1-2 [NCGC00250412-19]: the “excess over highest single agent” value was -46.8.

With `CCN1CCC(n2cc(CNc3cc(Cl)c4ncc(C#N)c(Nc5ccc(F)c(Cl)c5)c4c3)nn2)CC1` + Cc1sc2c(c1C)C(c1ccc(Cl)cc1)=N[C@@H](CC(=O)OC(C)(C)C)c1nnc(C)n1-2 [NCGC00250412-19], the “excess over highest single agent” value came to 44.4.

For the molecule `CN(C1CCc2c(c3ccccc3n2CC(=O)O)C1)S(=O)(=O)c1ccc(F)cc1` (configuration not stated) + Cc1sc2c(c1C)C(c1ccc(Cl)cc1)=N[C@@H](CC(=O)OC(C)(C)C)c1nnc(C)n1-2 [NCGC00250412-19], the “excess over highest single agent” value was -115.

With `CC/C=C\CC1C(=O)CCC1CC(=O)OC` (configuration not stated) + Cc1sc2c(c1C)C(c1ccc(Cl)cc1)=N[C@@H](CC(=O)OC(C)(C)C)c1nnc(C)n1-2 [NCGC00250412-19], the “excess over highest single agent” value amounted to 223.

Turning to `NC(=O)Nc1cc(-c2ccc(CN3CCOCC3)cc2)sc1C(N)=O` + Cc1sc2c(c1C)C(c1ccc(Cl)cc1)=N[C@@H](CC(=O)OC(C)(C)C)c1nnc(C)n1-2 [NCGC00250412-19], the “excess over highest single agent” value is -229.

On to `CCNC(=O)c1noc(-c2cc(C(C)C)c(O)cc2O)c1-c1ccc(CN2CCOCC2)cc1` + Cc1sc2c(c1C)C(c1ccc(Cl)cc1)=N[C@@H](CC(=O)OC(C)(C)C)c1nnc(C)n1-2 [NCGC00250412-19], for which the “excess over highest single agent” value is -382.

Consider `CC(C)c1cc(C(=O)N2Cc3ccc(CN4CCN(C)CC4)cc3C2)c(O)cc1O` + Cc1sc2c(c1C)C(c1ccc(Cl)cc1)=N[C@@H](CC(=O)OC(C)(C)C)c1nnc(C)n1-2 [NCGC00250412-19], for which the “excess over highest single agent” value is -247.

For the molecule `CC(C)(C)OC(=O)Nc1ccc(-c2cc(C(=O)NCCCCCCC(=O)NO)no2)cc1` + Cc1sc2c(c1C)C(c1ccc(Cl)cc1)=N[C@@H](CC(=O)OC(C)(C)C)c1nnc(C)n1-2 [NCGC00250412-19], the “excess over highest single agent” value is -161.

In the case of `O=C(O)[C@H]1O[C@@H](Oc2cc3oc(-c4ccccc4)cc(=O)c3c(O)c2O)[C@H](O)[C@@H](O)[C@@H]1O` + Cc1sc2c(c1C)C(c1ccc(Cl)cc1)=N[C@@H](CC(=O)OC(C)(C)C)c1nnc(C)n1-2 [NCGC00250412-19], the “excess over highest single agent” value was -92.6.

With `OC1CCC(Nc2ncc3nc(Nc4c(F)cc(F)cc4F)n([C@@H]4CCOC4)c3n2)CC1` (some centres not stated) + Cc1sc2c(c1C)C(c1ccc(Cl)cc1)=N[C@@H](CC(=O)OC(C)(C)C)c1nnc(C)n1-2 [NCGC00250412-19], the “excess over highest single agent” value is 17.3.

On to `CCC(=O)N[C@H]1CC[C@H](C(=O)N(C)c2ccc(-c3nc4ccccc4o3)cc2)C1` + Cc1sc2c(c1C)C(c1ccc(Cl)cc1)=N[C@@H](CC(=O)OC(C)(C)C)c1nnc(C)n1-2 [NCGC00250412-19], for which the “excess over highest single agent” value was -57.

Regarding `CN1CCN(Cc2ccc(NC(=O)Nc3ccc(Oc4cc(NC(=O)C5CC5)ncn4)cc3)cc2C(F)(F)F)CC1` + Cc1sc2c(c1C)C(c1ccc(Cl)cc1)=N[C@@H](CC(=O)OC(C)(C)C)c1nnc(C)n1-2 [NCGC00250412-19], the “excess over highest single agent” value was -34.2.

Regarding `CC(=O)N(C)C1(c2ccccc2)CCN(CCC[C@]2(c3ccc(Cl)c(Cl)c3)CCCN(C(=O)c3ccccc3)C2)CC1` + Cc1sc2c(c1C)C(c1ccc(Cl)cc1)=N[C@@H](CC(=O)OC(C)(C)C)c1nnc(C)n1-2 [NCGC00250412-19], the “excess over highest single agent” value was -142.

`O=C(N[C@@H](COc1ccc2[nH]c(=O)[nH]c2c1)c1ccccc1)c1cccn(Cc2ccc(F)c(F)c2)c1=O` + Cc1sc2c(c1C)C(c1ccc(Cl)cc1)=N[C@@H](CC(=O)OC(C)(C)C)c1nnc(C)n1-2 [NCGC00250412-19]: the “excess over highest single agent” value is -158.

Regarding `COCC1OC(=O)c2coc3c2C1(C)C1=C(C3=O)C2CCC(O)C2(C)CC1OC(C)=O` (configuration not stated) + Cc1sc2c(c1C)C(c1ccc(Cl)cc1)=N[C@@H](CC(=O)OC(C)(C)C)c1nnc(C)n1-2 [NCGC00250412-19], the “excess over highest single agent” value is -423.

In the case of `COC[C@H]1OC(=O)c2coc3c2[C@@]1(C)C1=C(C3=O)[C@@H]2CCC(=O)[C@@]2(C)C[C@H]1OC(C)=O` + Cc1sc2c(c1C)C(c1ccc(Cl)cc1)=N[C@@H](CC(=O)OC(C)(C)C)c1nnc(C)n1-2 [NCGC00250412-19], the “excess over highest single agent” value is -484.

In the case of `COc1cc2ncnc(Nc3cc(Br)c(O)c(Br)c3)c2cc1OC` + Cc1sc2c(c1C)C(c1ccc(Cl)cc1)=N[C@@H](CC(=O)OC(C)(C)C)c1nnc(C)n1-2 [NCGC00250412-19], the “excess over highest single agent” value was -207.
